PubChem BioAssay AID1645879 (National Center for Advancing Translational Sciences (NCATS), 2021)
Results filed as inconclusive are left out. Values without a mark were called inactive. The source made the active and inactive calls. Calls come from the whole dose curve; as a rule, active = well fitted inhibition curve with a large enough effect; inconclusive = small, poorly fitted or top-dose-only effect; inactive = no such curve, though single readings can be large or run the other way.

assay: Counterscreen qHTS assay for inhibitors of N-terminal methyltransferase 1 (NTMT1): SPKRIA Counterscreen Assay; conditions: biochemical qHTS; series mostly up to 99.2 µM; activity change, negative = inhibition: at the top concentration
Excerpt: Assay Submitter (PI): Rong Huang Ph.D,
Purdue University, West Lafayette, IN 47907
The N-terminal methytransferase 1 is the first methyltransferase that methylates protein alpha-N-amines and plays an important role in regulating cell mitosis, chromatin interactions and DNA repair. It is observed to be over-expressed in various cancer patient tissues like malignant melanoma and colorectal cancer tissues. Knockdown of NTMT1 in cancer cells causes cell mitotic defects and enhances sensitivity to DNA damaging chemotherapeutics. […] These critical cellular processes in which NTMT1 is implicated, coupled with emerging links to cellular dysfunction, strengthen the inference that NTMT1 is a compelling novel anticancer target. Progress have been made in understanding the molecular properties of NTMT1 and the biological consequences of protein alpha-N-terminal methylation, but there are no specific small molecule probes available for NTMT1 to fully characterize its MTase activity. To address this unmet need, a panel of assay is created and established to enable quantitative high-throughput screening (qHTS) for novel, potent, and selective small molecule NTMT1 inhibitors. Two orthogonal qHTS that use different reagents (ThioGlo vs. MTaseGlo) are developed for primary robotic screening against the NCATS chemical library of more than 400,000 small molecules. Identified inhibitors are reacquired, validated, and further characterized.
MTaseGlo Assay is a luminescence screen that measure the activity of methyltransferases based on the reaction product S-adenosyl homocysteine (SAH). The substrate SAM is converted to SAH upon enzyme activation. MTase-Glo reagent and detection solution convert SAH to ATP and measure the light from the luciferase reaction. Nicotinamide N-methyltransferase (NNMT) is a cystolic enzyme that catalyzes the transfer of a methyl group from the co-factor SAM onto the substrate, nicotinamide (NA) to form 1-methyl-nicotinamide (MNA) and SAH. NNMT MTaseGlo assay is used as a counterscreen to evaluate selectivity of identified inhibitors.
SPKRIA and Ac-RCC-10 control is provided by the Huang laboratory.
PROTOCOL TABLE; SEQUENCE No. (e.g., 1, 2, 3, etc.); […] (e.g., Cells, Incubation, Reagent, etc.); VALUE; DESCRIPTION
1; Reagent; 3 uL; dispense assay buffer.
2; Compound; 23 nL; pin compounds and control into the assay plate.
3; Time; 15 min; room temperature incubation.
4; Reagent; 1 uL; dispensed [4x] substrate or buffer.
5; Time; 30 min; incubate at room temperature.
6; Reagent; 1 uL; dispense MTase-Glo Reagent (R).
7; Time; 30 min; incubate at room temperature.
8; Reagent; 5 uL; dispense [1x] MTase-Glo Detection Solution to allow for ADP to be converted to ATP.
9; Centrifugation; 1,000 RPMs; assay plates were centrifuged.
10; Incubation; 30 min; room temperature.
11; Detection; Luminescence; ViewLux plate reader (clear filter, 10 second exposure).
NOTES (numbers refer to Sequence numbers above; values are from representative experiments)
1; Dispense the assay buffer into Greiner 1536-well black / solid bottom assay plate (Greiner Bio One, Monroe, NC).
2; Pin control inhibitor Ac-RCC1-10 at a final concentration range of 234 nM to 143 uM using a Wako Pin Tool (Wako Automation USA) equipped with a 1536-slotted pin array (Wako Automation, Richmond, VA). Pin compound library into the assay plates (columns 5 - 48) at a final concentration range of 97 nM to 250 uM.
3; Incubate the assay plates at room temperature.
4; Dispense 1 uL of substrate SPKRIA solution (final concentration 1 uM) or 1 uL buffer was added to the wells bringing the final assay volume to 4uL. The assay plate was covered with metal lids.
5; Incubate the assay plate at room temperature.
6; Dispense 1 uL of 5x MTase-Glo Reagent in the assay plate.
7; Incubate at room temperature to allow for SAH to be converted to ADP
8; Dispense 5 uL of 5x MTase-Glo Detection Solution in the assay plate to allow for ADP to be converted to ATP.
9; Assay plates were centrifuged for 15 seconds.
[…]

Row | SMILES | activity change, negative = inhibition | Potency
1 | Cc1cc2c(s1)c1cnn(Cc3cccc(C)c3F)c(=O)c1n2C | -7.45% | –
2 | Oc1cccc(Nc2nc(-c3ccccc3)nc3ccccc23)c1 | – | 20 µM (active)
3 | COc1ccc(C(=O)Nc2noc3ccccc23)cc1 | – | 39.8 µM (active)
4 | Clc1ccc2ncc(-c3cccc(NC4CCNC4)n3)n2c1 (stereo not given) | -12% | –
5 | Cc1cc(C)n2c(Nc3c(C)cccc3C)c(-c3ccsc3)nc2n1 | -2.07% | –
6 | COCCCNc1ncnc2onc(-c3ccc(F)cc3)c12 | – | 50.1 µM (active)
7 | O=C(O)c1cccc(-c2noc(-c3ccccc3F)n2)c1 | -28.1% | –
8 | CC(C)(C)c1ccc(-c2csc(N3CCC(C(N)=O)CC3)n2)cc1 | -12.4% | –
9 | Cc1cc(C)nc(NC(=S)N2CCN(c3ccncc3)CC2)c1 | 4.88% | –
10 | Cc1nc(C)c(-c2ccc3ncnc(NCc4ncc[nH]4)c3c2)s1 | – | 44.7 µM (active)
11 | C1CCC(C(CC2CCCCN2)C2CCCCC2)CC1 (stereo not given) | 2.45% | –
12 | Cc1ccc(Nc2ncnc3c2cnn3-c2ccccc2)c(C)c1 | – | 7.94 µM (active)
13 | Cc1ccc2nc(-c3ccc(O)cc3)c(Nc3ccc(Cl)cc3)n2c1 | -11.1% | –
14 | C[C@]12CCC3=C4CCC(=O)C=C4CC[C@H]3[C@@H]1CC[C@@]2(O)CC#N | 1.22% | –
15 | CC(=O)Nc1sc2c(c1-c1nc3ccccc3s1)CNC2 | -17.4% | –
16 | O=C(Nc1noc2ccccc12)c1ccc(F)cc1 | – | 39.8 µM (active)
17 | Oc1ccc(Cl)cc1Nc1nc2ccccc2n2cnnc12 | -9.88% | –
18 | Nc1ccc2nc(-c3ccc(O)cc3)sc2c1 | – | 44.7 µM (active)

Row | SMILES | activity change, negative = inhibition | Potency
19 | COc1cc2c(cc1O)CC[C@H]1[C@@H]2CC[C@]2(C)[C@H](O)CC[C@@H]12 | – | 50.1 µM (active)
20 | O=c1c(-c2ccc(O)cc2)coc2cc(O)ccc12 | -27.1% | –
21 | Cc1c(Cl)cccc1Nc1nn2c(=O)c3ccccc3nc2s1 | -8.92% | –
22 | CCc1cc(C(N)=S)ccn1 | -17.3% | –
23 | Nc1nc2c(s1)C(c1ccccc1Cl)CC(=O)N2 (stereo not given) | -13.1% | –
24 | O=C(Nc1noc2ccccc12)c1c(F)cccc1F | -19.7% | –
25 | CCCn1c(/C=C/c2ccccc2)nc2ccccc21 | -35.4% | –
26 | CNc1sc(-c2cccc3ccccc23)nc1C#N | -3.5% | –
27 | CCCNC(=O)CSc1c(CCC)cnc2c1c(=O)n(C)c(=O)n2C | -10.3% | –
28 | Cc1cc2c(s1)c1cnn(Cc3cccc(F)c3)c(=O)c1n2C | -5.6% | –
29 | NC(=O)c1ncn([C@@H]2O[C@H](CO)[C@@H](O)[C@H]2O)c1N | -24% | –
30 | O=c1[nH]cnc2nc[nH]c12 | -6.1% | –
31 | O=C(c1ccc(/C=C/c2n[nH]c3ccccc23)cc1)N1CCNCC1 | -20.5% | –
32 | CC(C)CCNc1ncnc2c1cnn2-c1cccc(Cl)c1 | – | 22.4 µM (active)
33 | CC(C)=CCC/C(C)=C/CC/C(C)=C/CSc1ccccc1C(=O)O | -2.24% | –
34 | NC(=O)C1CCN(c2nc(-c3cccc4ccccc34)cs2)CC1 | -9.6% | –
35 | O=c1cc(-c2ccccc2)oc2ccc(O)cc12 | – | 31.6 µM (active)
